VP16 counter: counter-screen for ROR gamma inhibitors: Gal4-VP16 reporter; 310,000 compounds, 3.5% hits; Drosophila S2 Gal4-VP16 UAS-luciferase, luminescence, 20 h; Potency, µM (series often up to 53.6 µM), for the others: top-dose activity, negative = inhibition, usual class: inhibitors;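 also: Gal4-VP16 expression switched on by copper sulfate through the metallothionein promoter; % is scaled to controls: 0 for no effect and ±100 for the full control effect; nearly all actives have a fitted effect of over 50% in size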
RORgamma inh: ROR gamma (mouse) transcription inhibition | Drosophila S2 Gal4-RORgamma UAS-luciferase reporter, 20 h | Potency, µM (titrated, usually from 53.6 µM), for the others: at the top dose activity change, negative = inhibition, hits mostly inhibitors | 310,000 compounds, 5.4% hits | AID 2551; also: % is scaled to controls: 0 for no effect and ±100 for the full control effect; nearly all actives have a fitted effect of over 60% in size
Target sequence (P51450 whole entry, looked up, the tested form may be a part): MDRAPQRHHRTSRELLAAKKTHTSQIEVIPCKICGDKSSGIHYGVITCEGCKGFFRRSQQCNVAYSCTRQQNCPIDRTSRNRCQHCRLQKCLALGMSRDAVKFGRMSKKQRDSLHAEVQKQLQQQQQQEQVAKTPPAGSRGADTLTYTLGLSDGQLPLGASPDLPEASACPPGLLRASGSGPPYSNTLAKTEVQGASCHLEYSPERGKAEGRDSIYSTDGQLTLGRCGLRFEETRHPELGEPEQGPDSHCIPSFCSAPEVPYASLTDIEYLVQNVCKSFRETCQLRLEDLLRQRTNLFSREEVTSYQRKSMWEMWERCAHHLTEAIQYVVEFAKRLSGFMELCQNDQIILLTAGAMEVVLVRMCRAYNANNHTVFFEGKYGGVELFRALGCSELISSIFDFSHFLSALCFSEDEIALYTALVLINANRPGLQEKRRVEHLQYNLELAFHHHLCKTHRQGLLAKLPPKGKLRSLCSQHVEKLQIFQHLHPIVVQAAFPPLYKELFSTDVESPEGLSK
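Drosophila S2 cells stably expressing Gal4-DBD/mouse RORγ fusion under metallothionein promoter plus UAS-luciferase; compound 1 h, then 700 uM CuSO4 induction for 20 h at ambient temperature; inhibition read as reduced luminescence.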
ClpP mod: qHTS Assay for Activators of ClpP; ATP-dependent Clp protease proteolytic subunit (Bacillus subtilis (strain 168)), P80244; purified B. subtilis ClpP, FRET peptide cleavage, 20 min; Potency, µM (top dose mostly 57.5 µM), for the others: top-dose activity change, negative = active; 340,000 compounds, 1.9% hits; active = well fitted falling curve with a large enough effect; inconclusive = small, poorly fitted or top-dose-only effect; inactive = no such curve, though single readings can be large or run the other way; also: the source files actives as falling curves though it sought activators and does not explain the sign; nearly all actives have a fitted effect of over 65% in size
Target sequence (P80244 whole entry, looked up): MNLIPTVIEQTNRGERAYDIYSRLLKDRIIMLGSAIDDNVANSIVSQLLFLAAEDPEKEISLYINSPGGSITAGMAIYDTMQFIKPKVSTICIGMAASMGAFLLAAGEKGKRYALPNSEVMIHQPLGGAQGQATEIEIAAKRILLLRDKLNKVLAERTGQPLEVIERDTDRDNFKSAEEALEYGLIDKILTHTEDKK
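Purified B. subtilis ClpP, 10 microg/mL final in Tris/HCl pH8 with KCl, BSA, glycerol and Tween-20, cleaved an Abz/nitrotyrosine-quenched decapeptide. Fluorescence (ex 320, em 430) was read at 0 and 20 min at room temperature. Delta was normalized to 5.8 microM ADEP and DMSO/no-enzyme controls.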
Sfp inh: inhibitors of Bacillus subtilis Sfp phosphopantetheinyl transferase. Potency, µM, without a hit: largest response in the series, negative = inhibition, usual class: inhibitors. AID 1490. 310,000 compounds, 3.5% hits. Biochemical Sfp PPTase activity, qHTS;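 also: the enzyme is Sfp with the accession as filed and its product quenches rhodamine fluorescence; 0% = enzyme reaction without inhibitor and -100% = no enzyme wells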
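With Hepes-Na pH 7.6 buffer containing 10 mM MgCl2, Sfp (15 nM) modified BHQ-2-YbbR (12.5 uM) using rhodamine-CoA (5 uM). Two reads 30 minutes apart at 525/598 nm yielded each well's rate.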
PINK1 expr mod: changes PINK1 expression; PINK1 immunofluorescence, high-content cytometry, 24 h; 410,000 compounds, 0.2% hits; Potency, µM (top dose mostly 76.6 µM), for the others: at the highest dose activation (PINK1 increase), most hits filed as activators; active = well fitted activation curve with a large enough effect; inconclusive = small, poorly fitted or top-dose-only effect; cell line not stated here; also: % of control where 0% means no effect; nearly all actives have a fitted effect of over 65% in size
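Readout is PINK1 immunofluorescence, quantified alongside mitochondrial, cell and nuclear markers by laser-scanning microplate cytometry. Cells from a stable line were exposed to compound titrations (5 concentrations) for 24 hours, with CCCP controls.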
Epigenetic derep: epigenetic control regulation, reporter derepression; murine LDR cells, GFP reporter derepression, 30 h; Potency, µM (top dose mostly 53.9 µM), without a hit: top-dose GFP activation, most hits filed as activators; 280,000 compounds, 0.2% hits; AID 1865; also: % of control where 0% means no effect; nearly all actives have a fitted effect of over 60% in size
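Murine LDR cells carrying a silenced, genomically integrated CMV-driven GFP reporter were exposed to compound for 30 hours at 37 C. After PBS washes, GFP-positive cells (20–120 um objects) were counted by laser-scanning microplate cytometry.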
Starred values were filed as active, the others as inactive; u = inconclusive; x = no result shown; [ ] = dose if it differs, or a comment. In the library only some 8.1% were active in any assay of this set; here they are far more common. Unless noted, calls follow the shape of the dose curve; as a rule, active = well fitted curve in the direction sought with a large enough effect; inconclusive = small, poorly fitted or top-dose-only effect, or another doubt; inactive = no such curve, though single readings can be large; an effect the other way counts as inactive or inconclusive. Potency is read from the fitted curve at half-maximal effect.

SMILES	VP16 counter	RORgamma inh	ClpP mod	Sfp inh	PINK1 expr mod	Epigenetic derep
CC(=O)N(c1ccc2oc(=O)sc2c1)S(=O)(=O)c1cccc2cccnc12	5.4%	-16.9%	x	-12.7%	0.1%	x
CC(C)C[C@H](N)c1nnc(S(=O)(=O)Cc2cccc(F)c2)o1	u	6.31µM*	-0.2%	17.8µM*	1.6%[38.3 µM]	0.0%
CC1CCN(c2[nH]c(=S)c(C#N)c3c2CCCC3)CC1	u	7.08µM*	0.0%	31.6µM*	1.0%[38.3 µM]	-0.7%
CC(=O)c1c(C)oc2c(Cl)cc(NS(=O)(=O)c3cc(C)c(C)cc3C)cc12	x	x	2.0%	x	5.6%	0.3%
COc1cc(=O)n2c(c1C(=O)N(C)Cc1nonc1C)CCN(C(=O)c1cccc(C)c1C)CC2	x	x	x	x	-1.2%	x
Fc1ccc(NC(=S)NCc2ccccc2)cc1	10µM*	8.91µM*	-3.9%	16.5%	0.8%	x
Cc1ccc(CN2C(=O)c3ccccc3Sc3ccc(C(=O)N4CCOCC4)cc32)cc1	x	x	-2.4%	x	0.4%	1.2%
CCCN1CC=C2C(C#N)=C(N)C(C#N)(C#N)C(c3cccc(OC)c3OC)C2C1 (stereo unspecified)	-3.2%	3.5%	-13.8%	20.0%	10µM*	0.9%
Cc1ccc(NC(=O)N2CCN(c3ccccn3)CC2)cc1	-11.2%	u	u	-3.6%	-0.4%[38.3 µM]	4.8%
O=C(NC1=NCCS1)c1cc2ccccc2o1	8.91µM*	7.08µM*	-10.3%	14.6%	-1.1%	-4.8%
Cc1ccccc1NC(=S)N(Cc1ccccc1)Cc1cccnc1	22.1%	u	x	16.2%	-1.4%	2.1%
CC(C)OC(=O)c1c(NC(=O)C2CC=CCC2C(=O)O)sc2c1CCCCC2 (stereo unspecified)	x	x	-7.2%	10.5%	-2.2%	x
Cc1ccc(OCCCN2C(=O)C(=O)c3cccc(C)c32)cc1	12.6µM*	7.94µM*	0.2%	u	1.2%	1.1%
O=C(c1cccc(Cn2cccn2)c1)N1CCC(n2c(C3CCCO3)nc3cc(C(F)(F)F)ccc32)CC1 (stereo unspecified)	x	x	x	x	0.3%	x
Cc1ccc(SCc2c(C(=O)N/N=C/c3ccoc3)nnn2-c2nonc2N)cc1	15.8µM*	7.94µM*	-0.8%	12.0%	2.2%	x
Cc1ccc(/C=N/NC(=O)Cn2cnc3c2c(=O)n(C)c(=O)n3C)s1	2.7%	-3.9%	-22.0%	35.2%	-2.0%	1.3%
CCc1c(C)nc(Nc2nc(C)c3ccc(OC)cc3n2)[nH]c1=O	-12.1%	3.0%	-7.0%	23.1%	x	-0.3%
Cc1cccc(NC(=O)c2nc[nH]c2C(=O)N[C@@H](CC(C)C)C(=O)OCc2ccccc2)c1	10µM*	3.55µM*	-22.2%	22.9%	3.9%	u
O=C(CCc1ccccc1)Nc1nnc(-c2ccccn2)o1	u	u	22.4µM*	-28.6%	5.3%	2.1%
C=C(COC)C1=CCC(C(=O)OC)(C(=O)OC)[C@@H](C[N+](=O)[O-])c2ccccc21	-12.5%	-19.0%	x	-28.6%	x	0.0%
CC(C)(C)CNc1nc(C#N)nc(Nc2ccccc2)n1	-6.1%	x	x	x	x	x
CCCC(=O)N(c1ccc2oc(=O)sc2c1)S(=O)(=O)c1ccccc1	u	u	-3.0%	14.1µM*	-3.4%	0.0%
O=C(C=Cc1ccco1)N1CCOCC1	x	x	x	x	-2.9%	x
O=C(NC1CC(=O)N(c2ccc(F)cc2)C1)c1ccc2c(c1)OCO2 (stereo unspecified)	x	x	-3.2%	x	0.5%	0.4%
C/C(=N/Nc1ccc(C(=O)c2c(C)cc3ccccn23)cc1[N+](=O)[O-])c1ccc(O)cc1	x	x	x	x	5.8%	x
SMILES	VP16 counter	RORgamma inh	ClpP mod	Sfp inh	PINK1 expr mod	Epigenetic derep
Nc1ccc(C(=O)N/N=C/c2cn(Cc3ccc(F)cc3)c3ccccc23)cc1	u	-141.5%	u	-6.4%	3.4%	x
Cc1ccc(NC(=O)c2ccc(NC(=O)N3CCSc4ncccc43)cc2)c(Cl)c1	x	x	28.2µM*	x	0.5%	13.5%
CSc1cccc(NC(=S)N(CCC(C)C)C2CCN(C(C)C)CC2)c1	u	12.6µM*	x	3.4%	1.0%	0.2%
CC(C)C[C@H](NC(=O)c1[nH]cnc1C(=O)N[C@@H](C)C(=O)OC(C)(C)C)C(=O)OCc1ccccc1	u	15.8µM*	2.1%	24.4%	0.5%	0.5%
Cc1ccsc1/C=N\NC(=O)c1ccc2c(c1)OCO2	u	7.08µM*	-18.8%	8.9%	-0.4%	5.3%
O=C(O)c1ccc(NC2=C(N3CCOCC3)C(=O)c3ccccc3C2=O)cc1	0.9%	13.6%	2.9%	-1.7%	0.8%	-0.9%
CCOc1ccc(-n2c(SCC(=O)Nc3ccc(F)cc3)nc3c([nH]c4ccccc43)c2=O)cc1	x	x	-7.9%	x	-2.6%	4.2%
CC(=C\c1ccco1)/C=C1/SC(=S)N(CC(=O)O)C1=O	1.7%	12.2%	x	28.2µM*	-0.9%	-1.1%
COc1cccc(-c2nc(SCC(=O)Nc3ccc4c(c3)OCCO4)c(-c3ccc(C)cc3)[nH]2)c1	x	x	28.2µM*	x	-1.1%	-1.5%
COc1cc(C(C[N+](=O)[O-])c2c(-c3ccccc3)cc3ccccn23)cc(OC)c1OC (stereo unspecified)	u	u	14.3%	56.2µM*	11.7%	12.4%
Cc1ccc(NC(=O)C(=O)NCC(c2cccnc2)N2CCc3ccccc3C2)cc1 (stereo unspecified)	x	x	0.2%	x	-0.5%	22.4µM*
Cc1ccc2cc(C#N)c(N3CCCC3)nc2c1C	12.1%	-19.7%	-21.0%	20µM*	2.1%	-0.8%
O=C(Nc1nc2ccc(Br)cc2s1)c1ccco1	0.1%	-32.8%	0.4%	12.7%	4.2%	x
COc1ccc(-c2noc(N3CCN(c4ccc(C)cc4)C(C)C3)n2)cc1OC (stereo unspecified)	x	x	0.0%	x	3.2%	-1.2%
CCOC(=O)N1CCN(C(=O)c2cccc(-n3c(=S)[nH]c4cc(Cl)ccc4c3=O)c2)CC1	-9.5%	11.2µM*	-0.1%	3.6%	9.0%[38.3 µM]	-0.1%
CCOC(=O)c1c(NC(=O)c2cc(=O)c3ccc(C)cc3o2)sc(C)c1C	x	x	-3.4%	x	6.8%	2.4%
N#Cc1c(-c2cccs2)cc(-c2cccnc2)nc1N	4.4%	-18.5%	u	3.5%	-0.1%	-0.6%
COc1ccc(Nc2nc(N)nc(CSC(=S)N3CCCCC3C)n2)cc1 (stereo unspecified)	-0.7%	12.6µM*	x	15.8%	4.2%	-1.1%
CCc1ccc(NC(=S)/N=C(\N)Nc2nc(C)c3cc(CC)ccc3n2)cc1	7.08µM*	1.12µM*	x	26.8%	0.4%	1.1%
COc1ccc2c(=O)c(Oc3ccc(C(=O)O)cc3)c(C(F)(F)F)oc2c1	12.6µM*	u	-1.0%	-13.5%	0.1%	-4.5%
O=C(CSc1c2c(nc3cc(Cl)ccc13)CCCC2)NCCN1CCOCC1	6.4%	3.8%	x	13.4%	11.7%	8.5%
Cc1[nH]c2ccccc2c1C(=O)CN1C(=O)C(=O)N(CCC2=CCCCC2)C1=O	x	x	-0.3%	x	2.3%	x
Cc1ccc(NC(=S)NCc2ccc3c(c2)OCO3)cc1C	u	12.6µM*	-2.9%	-2.8%	-0.4%	3.0%

From PubChem BioAssay
